Source: PubChem (National Center for Advancing Translational Sciences (NCATS))
Rows were chosen to be rich in hits. Some 0.9% of all compounds tested hit in one or more screens of this group.
gsp antagonist = gsp mutant antagonism | gsp-mutant cells, cAMP HTRF, 30 min | AID 624288 | actives 0.4% (n = 340,000) | Potency, µM (highest dose often 76.9 µM), hits mostly inhibitors; calls by dose curve; cell line not stated here;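 further: intracellular cAMP measured with PDE inhibitor Ro 20-1724 present during compound exposure; nearly all actives have a fitted effect of over 65% in size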
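Cells, 2000/well, grown 16–24 h in DMEM 10% FBS with 0.5 mg/ml G418, then compounds plus […] (300 uM addition stock), 30 min at 37C. cAMP read by HTRF (cAMP-d2 and anti-cAMP antibody-K in lysis buffer) after 30 min RT.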
RXFP1 agonist = activates the human relaxin receptor RXFP1; Q9HBX9; HEK293T-RXFP1 cAMP TR-FRET, 30 min; response scale: percent of porcine relaxin response, buffer zero; Potency, µM (highest dose often 57.5 µM), actives largely listed as activators; actives 0.3% (n = 370,000); AID 2676; active means well fitted activation curve with a large enough effect; inconclusive means small, poorly fitted or top-dose-only effect; further: nearly all actives have a fitted effect of over 60% in size
Target sequence (Q9HBX9 whole entry, looked up): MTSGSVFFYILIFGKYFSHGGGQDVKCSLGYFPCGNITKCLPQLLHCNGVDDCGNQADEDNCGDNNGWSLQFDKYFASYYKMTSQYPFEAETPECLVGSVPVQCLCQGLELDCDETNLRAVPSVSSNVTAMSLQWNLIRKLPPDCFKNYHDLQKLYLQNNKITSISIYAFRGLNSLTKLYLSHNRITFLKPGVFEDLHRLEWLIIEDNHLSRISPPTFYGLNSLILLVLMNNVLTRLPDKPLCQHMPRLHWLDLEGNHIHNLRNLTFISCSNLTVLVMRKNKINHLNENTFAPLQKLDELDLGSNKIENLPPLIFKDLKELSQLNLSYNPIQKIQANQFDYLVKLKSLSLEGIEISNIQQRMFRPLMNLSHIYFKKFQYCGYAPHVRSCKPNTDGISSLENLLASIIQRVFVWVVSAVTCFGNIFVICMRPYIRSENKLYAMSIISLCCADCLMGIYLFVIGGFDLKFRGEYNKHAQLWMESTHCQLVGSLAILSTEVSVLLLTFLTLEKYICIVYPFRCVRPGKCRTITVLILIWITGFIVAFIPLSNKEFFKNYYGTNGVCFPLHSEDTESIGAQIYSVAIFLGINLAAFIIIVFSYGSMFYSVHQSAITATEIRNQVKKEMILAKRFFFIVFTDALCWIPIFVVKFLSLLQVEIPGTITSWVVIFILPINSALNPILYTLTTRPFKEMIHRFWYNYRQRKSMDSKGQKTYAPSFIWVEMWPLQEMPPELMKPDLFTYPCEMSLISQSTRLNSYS
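HEK293T cells stably expressing RXFP1 were pretreated with the PDE4 inhibitor Ro 20174, exposed to compounds for 30 min at 37C, lysed, and cAMP was read by TR-FRET. Data normalized to buffer (basal) and 29 nM porcine relaxin (100%).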
RXFP1 antag = RXFP1 (human) relaxin receptor antagonism. Q9HBX9. HEK293-RXFP1, relaxin-stimulated cAMP HTRF, 30 min; stronger effect = lower value. activity change, negative = inhibition, % at 57.5 µM. actives 0.59% (n = 350,000). AID 1259400;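 active means activity change of -60% or lower, but not beyond a set lower limit; inconclusive means change between -60% and -40%, or beyond the set limit; inactive means change above -40%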
gsp ag = activates gsp, the McCune-Albright syndrome mutation; gsp mutant cells, cAMP HTRF, 30 min; Potency, µM (doses to about 76.9 µM), usual class: activators; actives 0.13% (n = 340,000); active means well fitted activation curve with a large enough effect; inconclusive means small, poorly fitted or top-dose-only effect, or another doubt; inactive means no such curve, though single readings can be large or run the other way; cell line not stated here;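 further: phosphodiesterase inhibitor Ro 20-1724 added with compounds to block cAMP breakdown; nearly all actives have a fitted effect of over 60% in size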
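Cells stably selected in G418 were plated at 2000/well, grown 16-24 hr, then given compounds in DMSO with the PDE inhibitor […] (300 uM solution added) for 30 min at 37C; cAMP was read by HTRF.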
A number is an active result; 0 = inactive; ? = inconclusive; - = no result shown; [ ] = another dose, or the depositor's remark.

SMILES | gsp antagonist | RXFP1 agonist | RXFP1 antag | gsp ag
COC(=O)c1c(C)nsc1NC(=O)Oc1ccccc1 | 0 | 0 | 0 | 4.5µM
N[C@H](C(=O)O)c1ccc(O)cc1 | - | - | 0 | -
COCCn1c(=O)[nH]c2cc(C(=O)N3CCN(c4ccccc4OC)CC3)ccc2c1=O | 0 | 0 | 0 | 0
O=C(COC(=O)c1ccccc1)Nc1ncc([N+](=O)[O-])s1 | 0 | - | 0 | 0[15.4 µM]
c1ccc2c(c1)ncn2CCCCOc1ccc2c(c1)CCC2 | ? | 0 | 0 | 0
COc1cc(NC(=O)COc2cccc3c2OC(C)(C)C3)cc(OC)c1OC | 35µM | 0 | 0 | 0
CCOc1ccccc1NC(=O)N1CC(CC)Oc2ccccc21 (stereo unspecified) | - | 0 | -80 | -
CSc1nc(-c2cccs2)c(C#N)c(=O)[nH]1 | 0 | 14µM | 0 | 0[15.4 µM]
COc1ccc(-c2nnc(SCC(=O)NC3CCCC3)nc2-c2ccc(OC)c(OC)c2)cc1OC | - | 0 | -70 | -
COc1ccc(CC(=O)Nc2cccc(-c3nnc(-c4ccc(C)cc4)o3)c2)cc1OC | ? | 0 | 0 | 0
CCOC(=O)c1ccc(NC(=O)N2CC3CCCN3c3ccccc32)cc1 (stereo unspecified) | - | 0 | 0 | -
CN(Cc1ccccc1)C(=O)c1ccccc1N(C)S(=O)(=O)c1ccccc1 | 0 | 0 | -62 | 0[15.4 µM]
CCOc1cc(-c2ccc(OC(=O)c3ccccc3Cl)c(OC)c2)cc(=O)c2c(C)oc(C)c12 | - | 0 | -73.0 | -
COCCn1ccc2c(OCC(=O)Nc3cc(OC)ccc3OC)cccc2c1=O | ? | 0 | 0 | 0
Cc1ccc(C(=O)C(=O)O)cc1C | - | - | 0 | -
Cc1ccc(S(=O)(=O)c2nnn3c2nc(Nc2ccc(C(C)C)cc2)c2sccc23)cc1C | - | 0 | 0 | -
Cc1ccc(Nc2nc3nonc3[nH]c2=O)cc1Cl | 28.2µM | 0 | 0 | 0
CCCCNc1c(-c2cccc(-c3ccc(OC)cc3)c2)nc2cc(C)ccn12 | 32µM | - | - | ?
CSc1ccc(CCNC(=O)C2=C(C)C(=O)OC23CCCCC3)cc1 | - | 0 | 0 | -
CCOc1ccc(NC(=O)N2CC3CCCN3c3ccccc32)cc1 (stereo unspecified) | - | 0 | -60.8 | -
Cn1cc(S(=O)(=O)N2CCCC2)cc1C(=O)Nc1ccc(C(F)(F)F)cc1 | - | 0 | 0 | -
O=C(Nc1ccc(S(=O)(=O)N2CCOCC2)cc1)c1cccnc1 | 0 | 0 | 0 | 0[15.4 µM]
O/C(=C\c1nc2ccccc2nc1/C=C(\O)c1ccccc1)c1ccccc1 | 0 | 0 | -111.6 | 0
CCN(CC)CCCCN1c2ccccc2Sc2ccccc21 | 0 | 0 | -63 | ?
CNc1snc(C)c1C(=O)OC(C)C(=O)Nc1ccccc1 (stereo unspecified) | 0 | 0 | 0 | 0
SMILES | gsp antagonist | RXFP1 agonist | RXFP1 antag | gsp ag
CCC1CN(C(=O)Nc2cc(C)ccc2OC)c2cc(Cl)ccc2O1 (stereo unspecified) | - | 0 | -61 | -
COc1ccc(-c2csc3ncnc(N4CCN(Cc5ccccc5)CC4)c23)cc1 | 0 | 0 | 0 | 0[15.4 µM]
Cc1ccc(C)c(NC(=O)c2cc(S(=O)(=O)N3CCCc4ccccc43)ccc2F)c1 | - | 0 | 0 | -
Nn1cnc2c([nH]c3ccccc32)c1=O | 0 | 0 | 0 | 0
Cc1cccc(N2CC(C(=O)Nc3nnc(SCCN4CCOCC4)s3)CC2=O)c1 (stereo unspecified) | 0 | 0 | 0 | 0[15.4 µM]
O=C(COc1ccc(/C=N/NC(=O)C(=O)N2CCCCC2)cc1)Nc1ccccc1Cl | 0 | 0 | -73 | 0
C/C(N)=C(/C#N)C(=O)CSc1nn(-c2ccc(Cl)cc2)c(=S)s1 | 50µM | 0 | 0 | 0
CCOc1cc2[nH]c(=S)n(CCOC)c(=O)c2cc1OCC | 0 | 0 | ? | 4.5µM
Cc1nc(SC(C)C(=O)Nc2ccccc2Cl)cc(-c2ccccc2)n1 (stereo unspecified) | - | 0 | -72 | -
N=c1oc2cc(O)ccc2cc1C(=O)Nc1ccc(Cl)cc1 | 40µM | 0 | 0 | ?
CCOc1cc(-c2ccc(OC(=O)c3ccc(OC)cc3)c(OC)c2)cc(=O)c2c(C)oc(C)c12 | - | 0 | 0 | -
Cc1ccc(NC(=O)Cn2c(=O)n(CC(=O)NCCc3ccccc3)c(=O)c3ccccc32)cc1C | - | 0 | - | -
CC(C)(C)c1cc(=O)[nH]c(SCc2ccccc2Cl)n1 | 0 | 0 | -74 | 0[15.4 µM]
Cc1ccc(C)c(N2CCN(c3nc4c(S(=O)(=O)c5ccccc5)nnn4c4ccc(Cl)cc34)CC2)c1 | - | 0 | 0 | -
COc1ccc(Nc2nc(N3CCCCC3)c3ccccc3n2)cc1 | 0 | 0 | -66 | 0
Cc1ccc(OCc2cc(C(=O)N(C)CCc3ccccn3)no2)cc1C | 0 | 0 | 0 | ?
Cc1nn(S(=O)(=O)c2cccs2)c(C)c1Sc1ccccc1 | - | 0 | - | -
Cc1c(C#N)c2ncn(CCCN(C)C)c(=O)c2n1-c1ccccc1 | 0 | 0 | 0 | 0
Cc1ccc(S(=O)(=O)c2c(Nc3ccccc3)sc(C(=O)c3ccc4c(c3)OCO4)c2N)cc1 | - | 0 | - | -
CC(=O)O[C@]1(C(C)=O)CC[C@H]2[C@@H]3C=C(Cl)C4=CC(=O)CC[C@]4(C)[C@H]3CC[C@@]21C | 0 | 0 | -83.4 | -
CC[C@H](C)NC(=O)CCCCCn1c(=S)[nH]c2c([nH]c3ccc(OC)cc32)c1=O | 0 | 0 | -79.9 | 0
CCCCN1C(=O)c2[nH]nc(-c3ccccc3O)c2C1c1cc(Br)c(O)c(OC)c1 (stereo unspecified) | - | 0 | -89 | -
CCCCNc1c(-c2cccc(-c3ccc(OC)cc3)c2)nc2ccc(C)cn12 | ? | 0 | - | -
Cc1onc(-c2ccccc2Cl)c1C(=O)Oc1ccc(Cl)cc1Cl | - | 0 | -77.7 | -
CCc1ccc(CN(C)CC(=O)Nc2ccc3c(c2)CCC3)cc1 | 0 | 0 | 0 | 0
SMILES | gsp antagonist | RXFP1 agonist | RXFP1 antag | gsp ag
NS(=O)(=O)c1ccc(-c2ccc(/C=C3\C(=O)Nc4ccccc43)o2)cc1 | - | 0 | - | -
O=C(Nc1nc(-c2cc(F)ccc2F)cs1)c1cccc(N2C(=O)CCC2=O)c1 | 40µM | 0 | 0 | 0
O=C(Nc1ccccc1O)c1ccccc1O | 25µM | 0 | 0 | 0
O=C(CNC(=O)c1ccccc1Br)N/N=C/c1ccccc1O | 0 | 0 | 0 | 0[15.4 µM]
Clc1cccc(CN2CCc3c([nH]c4ccccc34)C2)c1 | 0 | 0 | -64 | 0
Cc1ccc(C)c(SCC(=O)Nc2cccc(S(=O)(=O)N3CCOCC3)c2)c1 | 0 | 0 | 0 | 0[15.4 µM]
O=C(Nc1cccc(S(=O)(=O)Nc2ccc(Cl)cc2)c1)c1ccc(Cl)nc1 | 44.7µM | 0 | 0 | 0
CC(=O)Nc1ccc(NC(=O)COc2cccc3c2OC(C)(C)C3)cc1 | 0 | 0 | 0 | 0
O=C(CN1C(=O)c2ccccc2S1(=O)=O)NC(Nc1ccccc1F)C(Cl)(Cl)Cl (stereo unspecified) | 0 | 0 | -105 | 0
CC(OC(=O)/C(C#N)=C/c1ccc(N(C)C)cc1)C(=O)N(C)c1ccccc1 (stereo unspecified) | 25.1µM | 0 | 0 | 0
O=C(CP(=O)(c1ccccc1)c1ccccc1)N/N=C/c1cc(Br)cc(Br)c1O | 0 | 0 | -71 | 0[15.4 µM]
CC(CCc1ccccc1)NC(=O)COC(=O)c1ccc([N+](=O)[O-])cc1 (stereo unspecified) | 0 | 0 | 0 | 0
O=C1CSc2ccc(C(=O)Nc3cccc(S(=O)(=O)Nc4ccc(Br)cc4)c3)cc2N1 | 39.8µM | 0 | 0 | 0
CC(=O)N[C@@H](CO)C(=O)N[C@@H](CC(=O)O)C(=O)N[C@@H](CCCCN)C(=O)N1CCC[C@H]1C(=O)O | - | - | 0 | -
CCCCN(CC)CCCNC(=O)c1ccc2c(c1)N(Cc1ccc(C)cc1)C(=O)c1ccccc1S2 | - | 0 | -66 | -
